From PubChem BioAssay (NCATS)
Unmarked numbers belong to inactive results. Cut-off read from the data, not from the text of the source: active = potency below about 10 µM; inactive = the rest.

target: Lysosomal acid glucosylceramidase (Homo sapiens) (UniProt P04062); test: Glucocerebrosidase-p2 (AID 348); details: purified GBA, blue fluorogenic substrate, 40 min
Method in brief: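 Normal human glucocerebrosidase (0.2 nM) with blue fluorogenic substrate (80 uM final) in citrate/phosphate pH 5.9 with 10mM sodium taurocholate, 0.01% tween-20; 40 min RT, NaOH/glycine stop; fluorescence Ex 365/Em 440; AC50 from a titration from 0.6 nM upwards.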
Potency is the fitted concentration of half-maximal effect.

Sequence of Lysosomal acid glucosylceramidase (Homo sapiens) (P04062 whole entry, looked up): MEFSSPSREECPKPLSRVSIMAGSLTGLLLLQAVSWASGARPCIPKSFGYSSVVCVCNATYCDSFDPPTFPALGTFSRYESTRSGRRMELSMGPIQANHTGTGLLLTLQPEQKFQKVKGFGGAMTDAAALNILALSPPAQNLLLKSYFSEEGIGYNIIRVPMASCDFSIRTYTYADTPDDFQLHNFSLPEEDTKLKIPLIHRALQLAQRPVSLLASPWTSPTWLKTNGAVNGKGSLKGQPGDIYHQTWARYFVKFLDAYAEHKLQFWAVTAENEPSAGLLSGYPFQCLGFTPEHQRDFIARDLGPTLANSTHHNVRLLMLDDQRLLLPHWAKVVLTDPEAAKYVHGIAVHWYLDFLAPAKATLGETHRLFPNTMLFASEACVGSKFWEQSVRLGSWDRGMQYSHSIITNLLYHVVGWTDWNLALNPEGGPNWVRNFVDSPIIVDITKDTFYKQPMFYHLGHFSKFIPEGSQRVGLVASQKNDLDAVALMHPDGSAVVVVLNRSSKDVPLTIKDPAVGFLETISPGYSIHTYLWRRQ

Row | SMILES | Potency [µM]
1 | CS(=O)(=O)Nc1cccc(-c2cc(Nc3ccccc3)ncn2)c1 | > 11.4
2 | CCNc1ncc2nc(-c3ccc(OC)cc3)c(=O)n(CCc3ccccc3)c2n1 | > 11.4
3 | COc1ccccc1CNc1cc(-c2ccccc2Cl)ncn1 | > 11.4
4 | Cc1noc(C)c1-c1cncnc1-n1ccnc1 | > 11.4
5 | CCNc1ncc2nc(-c3ccc(Cl)cc3)c(=O)n(Cc3cccc(OC)c3)c2n1 | > 11.4
6 | COc1cccc(Nc2ncc3ncc(=O)n(C[C@H]4CCCO4)c3n2)c1 | > 11.4
7 | COc1ccc2[nH]cc(CCNc3ccnc(-c4c(C)noc4C)n3)c2c1 | > 11.4
8 | COc1cccc(Cn2c(=O)c(-c3cccs3)nc3cnc(OC)nc32)c1 | > 11.4
9 | O=c1c(-c2ccc(Cl)cc2)nc2cnc(N3CCOCC3)nc2n1Cc1ccc(F)cc1 | > 11.4
10 | COCCNc1ncnc2ccc(-c3c(C)noc3C)cc12 | > 11.4
11 | CN(Cc1ccco1)c1nc(-c2ccoc2)nc2ccccc12 | > 11.4
12 | COc1cccc(Cn2c(=O)c(-c3cccs3)nc3cnc(N4CCNCC4)nc32)c1 | > 11.4
13 | COc1ccccc1CNc1cc(-c2ccccc2C(F)(F)F)ncn1 | > 11.4
14 | N#CCCn1c(=O)c(-c2cc(F)cc(F)c2)nc2cnc(Nc3ccccc3)nc21 | > 11.4
15 | COc1cccc(Nc2ncc3nc(CCc4ccccc4)c(=O)n(Cc4cccs4)c3n2)c1 | > 11.4
